Data: ChEMBL document CHEMBL4513216, “Probing the Open Global Health Chemical Diversity Library for Multistage-Active Starting Points for Next-Generation Antimalarials” (ACS Infect Dis, 2020)
Out of some 69,000 compounds screened, about 8,600 (12%) showed an effect of 50% or more. The sample as a whole holds a higher share of strong results than the screen did.

What follows are molecules tested on Plasmodium berghei (assay: Screen against P. berghei liver stage (PbLuc), transformed with Luciferase, at 10uM). Conditions: tested at 10 uM.
Assay type: functional, HepG2

Compound	INHIBITION
CN(C)Cc1cnc(C2CCN(C(=O)c3cccc(F)c3)C2)[nH]1 (stereo not drawn)	41.7%
CSCCC(NC(=O)c1ccccc1)C(=O)N(C)Cc1ccsc1 (stereo not drawn)	16.1%
CCCC(C)N(C)C(=O)c1nc(S(C)(=O)=O)n2ccccc12 (stereo not drawn)	-8.95%
Cc1ccc(S(=O)(=O)N2C[C@H]3C[C@H](NC(=O)c4cc(C)no4)[C@H]3C2)cc1	5.11%
COc1ccc(C(C)N2CCC(NS(C)(=O)=O)CC2)cc1Cl (stereo not drawn)	57.3%
CC(=O)Nc1cc(Br)cnc1OCC(F)(F)F	30.3%
CN(Cc1ccco1)[C@@H]1CN(Cc2ccc(F)cc2)[C@@H]2CCCO[C@H]12	81.2%
Cn1ccnc1CN1C[C@H](N2CCOCC2)[C@@H]2OCCC[C@@H]21	37.8%
Cc1ccc(O)c(CNc2cccc(CN3CCN(C)CC3)c2)n1	13.9%
CN(C)CC1[C@H]2CN(C(=O)c3cc(=O)[nH]c4ccc(F)cc34)C[C@@H]12 (stereo partly drawn)	43%
O=C1CC(c2ccc(C(F)(F)F)cc2)c2c(n3ccsc3nc2=O)N1 (stereo not drawn)	17%
COc1ccccc1CN1CCC(Cc2cnc(CN(C)C)cn2)CC1	8.12%
CC(C)N(C)Cc1nnc2n1CCN(Cc1ccncc1)CC2	1.28%
O=C(NCCNCC1CNc2ccnn2C1)c1ccc(F)cc1 (stereo not drawn)	32.4%
CC(NC(=O)NCc1ccc(Cl)cc1)c1ccccn1 (stereo not drawn)	13.5%
CCN1CCCN(C(=O)c2cnc(OC(C)C)c(Cl)c2)CC1	60.1%
Cc1nc2c(N3CCC(O)(Cn4ccnc4)CC3)ncnc2o1	29.7%
c1cc(CN2CCc3ncnc(C4CCOC4)c3CC2)ccn1 (stereo not drawn)	29.8%
CSC(C)Cc1c(-c2ccccc2)ncn1CCCNc1cccnc1 (stereo not drawn)	82.5%
COCCN1C(=O)CCC12CCCN(C(=O)CC1CC1)CC2 (stereo not drawn)	-15.9%
CCC1CN(C(=O)NCCOc2ccc3c(c2)OCO3)CCO1 (stereo not drawn)	30.2%
O=S(=O)(C1CC1)N1CCOC2(CCCN(c3cccc(F)c3)C2)C1 (stereo not drawn)	-57.1%
CC(CO)(NC(=O)NCc1ccc(Br)s1)C1CC1 (stereo not drawn)	-12.7%
CC(=O)Nc1ccc(CNC(=O)CNCc2nnc(C)o2)cc1	45.4%
CSC1(CNC(=O)NC(C)Cc2cccc(F)c2)CCOCC1 (stereo not drawn)	-12.5%
c1csc(CN2CCO[C@@H]3CN(C4CCOCC4)C[C@@H]3C2)c1	64.4%

Compound	INHIBITION
CCCn1cc(NC(=O)c2ccc(N(C)CC)cc2)ccc1=O	46.6%
CC(C(=O)N1CCN(Cc2ccncc2)CC1)n1cncn1 (stereo not drawn)	4.25%
c1ccc(Cn2cc(CNC3CCc4ncnn4C3)cn2)cc1 (stereo not drawn)	39.5%
Cc1nn(C)c(C)c1OCC(=O)NCc1cccc(C(=O)O)c1	38.6%
CN(C)c1ccccc1CN1CCC(N2CCCC2=O)CC1	25.2%
COc1cc(OC)c2nc(NCCN3CCNC3=O)cc(C)c2c1	7.92%
CC(=O)NC1CCN(c2nc(N(C)C)nc3c2CCCC3)CC1	46.6%
Cn1cc(CC2CCN(C(=O)NCc3cccc(C(N)=O)c3)C2)cn1 (stereo not drawn)	-51.705%
Cc1ccc(-c2cnnc(N3CCCC3c3nccs3)n2)o1 (stereo not drawn)	12.6%
O=C(CCCNc1ncccn1)N1CCCC(n2ccnc2)C1 (stereo not drawn)	-17.6%
CO[C@H]1CCN(S(=O)(=O)c2cccnc2)[C@@H]2CN(CC3CC3)C[C@H]12	52%
O=S(=O)(c1ccccc1)N1CCCN(CCCn2ccnc2)CC1	37%
CC(C)c1nnc2n1CCN(CC(=O)N1CCc3ccccc3C1)C2	46.5%
Cn1c(C2CCCN2C(=O)CN2CCCC2=O)nc2ccccc21 (stereo not drawn)	24.7%
CCN(CCO)C[C@@H]1CN(C(=O)c2ccc(C)s2)C[C@@H]1CO	59.4%
CC(C)(C)OC(=O)N1CC(=O)N(Cc2ccco2)CC(O)C1 (stereo not drawn)	29.8%
N#Cc1ccc(NC2CCN(c3ncccn3)CC2)cc1Cl	28.7%
CCC1(C(=O)O)CCCN(C(=O)c2ccc(N3CCN(C)CC3)cc2)C1 (stereo not drawn)	33.7%
Cc1cc(NC2CC3(CCN(Cc4csc(C)n4)C3)C2)ncn1 (stereo not drawn)	-31.1%
Cc1c[nH]c(C2COCCN2C(=O)CCc2c(C)n[nH]c2C)n1 (stereo not drawn)	-3.65%
Cc1ccc(C(CNCc2ncc[nH]2)N2CCOCC2)s1 (stereo not drawn)	60.3%
c1ccc2c(c1)OCCCC2NCc1nnc2n1CCCCC2 (stereo not drawn)	-0.55%
Fc1cnc(N2CC3(CCN(Cc4ccsc4)C3)C2)nc1	52%
COCCn1c(-c2cccc(OC)c2)cnc1NC(=O)NC(C)C	18.4%
COCCN1CCn2cc(CN(C)Cc3ccco3)nc2C1	73%
O=C(NCCO)NCC(c1ccccc1)N1CCc2sccc2C1 (stereo not drawn)	5.91%

Compound	INHIBITION
O=C([C@H]1CCCO1)N1CCC2(CC1)C(=O)N(CC1CC1)c1ccccc12	17.4%
CCc1ncc2c(n1)CN(c1nc(C)ccc1C(=O)O)C2	9.55%
CS(=O)(=O)N1CC2(CCN(C3CCCCC3)CC2)Cc2ccccc21	32.5%
CCc1nc(N)nc(NCCC(=O)N2CCCC2)c1C	62.8%
CN1CCCN(C(=O)NCc2cc(Br)cs2)CC1	-13.935%
CC(C)n1ncc2cc(NC(=O)N3CCC(C(N)=O)C3)cnc21 (stereo not drawn)	7.08%
CC(=O)N1CCCC(c2nc(N(C)C)ncc2-c2cccc(F)c2)C1 (stereo not drawn)	74.9%
CC(C(=O)N1CCC(Nc2cccnn2)CC1)n1cccn1 (stereo not drawn)	45.7%
COC(=O)C(C)N(Cc1cc(C)on1)C1CC1 (stereo not drawn)	52.2%
O=C(CC1CC1)N1CCC2(CC(=O)N(c3cccc(F)c3)C2)C1 (stereo not drawn)	-40.5%
Cc1cccc(N2CCCC3(C2)CN(c2nncs2)CCO3)c1 (stereo not drawn)	38.5%
CCOc1ccc(C(=O)N(C)Cc2nccn2CC(F)(F)F)cc1	21.7%
CCc1nnc2n1CCN(C(=O)c1csc(-c3cnn(C)c3)n1)C2	29.7%
CCn1nc2c(cc1=O)CN(Cc1nc(C)c(C)o1)CC2	-29.7%
O=C(O)c1cccc(CN2CCCC(c3ccn[nH]3)C2)c1 (stereo not drawn)	21.45%
Cc1nccc(-c2cccc(NCC(=O)N3CCOC(C)C3)c2)n1 (stereo not drawn)	15.5%
CO[C@H]1CO[C@@]2(CCCN(S(=O)(=O)c3ccccc3)C2)C1	42.7%
COc1cccc(C2CCCN2C(=O)CC2=CSC3=NCCCN23)c1 (stereo not drawn)	-11.6%
Nc1cc(C(=O)N2CCCC3(C=Cc4ccccc4O3)CC2)ccn1 (stereo not drawn)	34.8%
Cc1ccccc1N1CCN(C(=O)c2cnn(C(C)C)c2)C(C)C1 (stereo not drawn)	12.1%
Cc1cc(N2CCN(Cc3cn(C)nc3C)CC2)cc(C2CCNC2)n1 (stereo not drawn)	18.225%
CO[C@H]1CCN(S(=O)(=O)c2cccs2)[C@H]1Cc1cccnc1	-5.05%
Cc1nc(Cc2ccccc2)nc2sc(C(=O)O)c(C)c12	53.1%
CCc1ccc(CC)c(NCc2cnc(N3CCOCC3)nc2)c1	-36.4%
CN(CCc1ccccn1)C(=O)c1cn(CCN2CCNCC2)nn1	-60.7%
CSc1nc2ncc3c(=O)n(CCN4CCCCC4)ccc3n2n1	51%

Compound	INHIBITION
Cc1ccc(S(=O)(=O)NC[C@H]2OC[C@@H](NCc3cccnc3)[C@@H]2O)cc1	57%
CCOc1ccc(C(=O)N2CCN(c3nccn3C)CC2)cc1	14.3%
CNC(=O)C1(CCCc2ccccn2)CN(Cc2coc(C)n2)C1	14.6%
O=C(NCCO)Nc1ccc(Cl)cc1-n1cccc1	-6.91%
CC(C)N1CCc2ncn(C)c2C1C(=O)N1CCOCC1 (stereo not drawn)	29%
COc1ccccc1CC(=O)N1CCC(NCc2ccc(C)o2)CC1	29.375%
CCN(CC)C1CCN(C(=O)NCc2cccc(-n3cccn3)c2)C1 (stereo not drawn)	27%
CCn1c(C2CCNCC2)nn(Cc2ccc(C(=O)NC)o2)c1=O	52.1%
O=C(NCCn1cccn1)c1nnc2ccccc2n1	68.5%
Cn1cccc1C(=O)N1CCCC2(CCCN2Cc2cccnc2)C1 (stereo not drawn)	56.9%
O=C(NCCn1nc(-n2cncn2)ccc1=O)c1ccc(F)cc1F	7.77%
CN(C)c1nc2c(c(N3CCc4c(c(CO)nn4C)C3)n1)CCNC2	-2.43%
CCc1nnc(Nc2cccc(C3CCCN(CC(C)(C)C)C3)n2)s1 (stereo not drawn)	-34.6%
CC(C)Oc1ccc(CC2=N[C@](C)(CO)CO2)cc1	16%
COC[C@]1(O)CCN(C2CCN(c3ccc(F)c(F)c3)CC2)CC1(C)C	39.4%
Cc1nn(CC(C)C)c(N(C)C)c1CNCCCNS(C)(=O)=O	42.1%
Cc1ccccc1CSc1nc(N)cc(N2CCOC(C(N)=O)C2)n1 (stereo not drawn)	-19.2%
CN1CCCC(C(=O)N2CCC(Oc3ccccn3)CC2)C1 (stereo not drawn)	25.3%
N#Cc1cc(S(N)(=O)=O)ccc1N1CCc2c(Cl)cccc2C1	9.52%
O=C(c1cccnc1)N1CCC2(CC1)CN(c1ccccn1)CCO2	-13.2%
Cn1c(CN2CCCCCC2)cc(=O)c(O)c1CN1CCCC1	63.1%
CC(C)CN1CCC2(C1)CN(c1ncccn1)C2	5.12%
COCCCN(CCOC)C(=O)Nc1ccccc1-n1cccn1	32.2%
Cc1cc2ccccc2n1CC(=O)NC(C)C(=O)N1CCOCC1 (stereo not drawn)	-7.83%
Cc1noc(C)c1-c1n[nH]c2c1CN(S(=O)(=O)c1ccsc1)CC2	39.4%
